Source: PubChem
IL1B secr inh = inhibitors of inflammasome signaling (IL-1 beta secretion) | activity change, % at 57.5 µM | THP-1 LPS/ATP IL-1B secretion, AlphaLISA, 16 h; active compounds read low | 360,000 compounds, 4.7% hits; in the data active means activity change below about -50%; inconclusive means mostly about -30% to -49%; further: on the % scale 0 is the no-effect control and ±100 the full control effect
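Secreted IL-1B measured by AlphaLISA bead assay after 16 h compound exposure of THP-1 cells; compounds (final up to 57.5 uM) added 1 h before LPS (250 ng/mL) and ATP (1.25 mM) stimulation; lower signal means less secretion.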
TDP1 cell noCPT = qHTS for Inhibitors of human tyrosyl-DNA phosphodiesterase 1 (TDP1): qHTS in cells in absence of CPT. Potency, µM (series often up to 46.2 µM), without a hit: at the highest dose activity change, negative = growth inhibition, hits mostly inhibitors. DT40 Tdp1-/- hTDP1 cells, no CPT, ATP luminescence, 48 h. AID 686978, 2013. 420,000 compounds, 15% hits; further: potency means the concentration at half of the fitted maximal effect; on the % scale 0 is the no-effect control and ±100 the full control effect; nearly all actives have a fitted effect of over 55% in size
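A cellular qHTS used chicken DT40 cells lacking endogenous Tdp1 but carrying stably transfected human TDP1. Compounds were applied without camptothecin, and cell growth kinetics were judged by ATP-dependent luminescence after ≥48 hr.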
HepG2 viability = counter-screen for TGF-b inhibitors: cytotoxicity in HepG2 cells. AID 588856. 410,000 compounds, 0.76% hits. Potency, µM (titrated, usually from 46.1 µM), for the others: top-dose activity change, negative = cytotoxicity, usual class: cytotoxic. HepG2 CAGA-GFP viability, ATP luminescence, 18 h; further: potency means the concentration at half of the fitted maximal effect
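HepG2 CAGA-GFP cells (1000/well, DMEM with 1% FBS) received compound, then TGF-beta at 500 pg/mL final, and were incubated 18 hours at 37 degrees C. Viability was read by CellTiter-Glo luminescence. Media-only wells were set as complete cell-killing and DMSO as no toxicity.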
TDP1 inh = blocks human tyrosyl-DNA phosphodiesterase 1; Q9NUW8; recombinant TDP1, AlphaScreen DNA substrate cleavage; Potency, µM (top dose mostly 130 µM), inactives show at the top dose activity change, negative = inhibition, most hits filed as inhibitors; 350,000 compounds, 0.28% hits; further: potency means the concentration at half of the fitted maximal effect; on the % scale 0 is the no-effect control and ±100 the full control effect; nearly all actives have a fitted effect of over 40% in size
Target sequence (Q9NUW8 whole entry, looked up): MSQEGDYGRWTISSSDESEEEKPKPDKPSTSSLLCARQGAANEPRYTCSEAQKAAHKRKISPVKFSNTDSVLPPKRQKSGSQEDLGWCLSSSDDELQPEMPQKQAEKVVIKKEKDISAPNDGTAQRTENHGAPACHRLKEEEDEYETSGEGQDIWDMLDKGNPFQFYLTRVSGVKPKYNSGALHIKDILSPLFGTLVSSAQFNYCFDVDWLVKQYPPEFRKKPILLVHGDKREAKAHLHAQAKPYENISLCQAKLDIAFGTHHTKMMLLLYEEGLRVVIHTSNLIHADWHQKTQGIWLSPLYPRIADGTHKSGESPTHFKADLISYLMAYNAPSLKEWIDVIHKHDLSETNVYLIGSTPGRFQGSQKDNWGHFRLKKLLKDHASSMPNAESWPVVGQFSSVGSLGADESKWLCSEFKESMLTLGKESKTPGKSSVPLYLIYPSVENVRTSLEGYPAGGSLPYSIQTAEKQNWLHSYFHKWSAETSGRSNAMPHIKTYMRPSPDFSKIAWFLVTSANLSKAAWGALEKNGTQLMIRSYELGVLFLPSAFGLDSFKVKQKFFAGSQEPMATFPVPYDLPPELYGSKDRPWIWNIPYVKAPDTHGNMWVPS
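Enzyme-compound mixtures sat 15 min at room temperature, followed by a 5 min reaction with 15 nM final substrate and 10 min with AlphaScreen beads. Recombinant human Tdp1 was used at 1 nM final.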
DT40 TDP1 CPT = growth inhibition of DT40 Tdp1-/-;hTDP1 cells with camptothecin (screen for TDP1 inhibitors); Potency, µM (titrated, usually from 46.2 µM), without a hit: at the highest dose activity change, negative = growth inhibition, hits mostly inhibitors; chicken DT40 Tdp1-/-;hTDP1 cells + 20 nM CPT, ATP luminescence, 48 h; 420,000 compounds, 12% hits; further: potency means the concentration at half of the fitted maximal effect; on the % scale 0 is the no-effect control and ±100 the full control effect; nearly all actives have a fitted effect of over 55% in size
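Chicken DT40 Tdp1-/- cells stably complemented with human TDP1 were seeded at 400 cells/well in medium containing 20 nM camptothecin, exposed to pin-transferred compounds, and grown at 37 °C for at least 48 hr. Viability was read as ATP luminescence.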
TGFb SMAD3 inh = TGF-b pathway inhibition; HepG2 CAGA-GFP TGF-b/SMAD3 reporter, GFP fluorescence, 18 h; TGF-beta stimulated, 500 pg/mL final; Potency, µM (titrated, usually from 46.1 µM), for the others: at the top dose activity, negative = inhibition, usual class: inhibitors; 410,000 compounds, 1.2% hits; AID 588855; further: potency means the concentration at half of the fitted maximal effect; on the % scale 0 is the no-effect control and ±100 the full control effect; nearly all actives have a fitted effect of over 65% in size
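HEPG2 CAGA-GFP cells (1000/well, DMEM with 1% FBS) were pre-incubated 2 h at 37 degrees C, given compound by pin tool, then stimulated with TGF-beta at 500 pg/mL final for 18 h before per-cell GFP fluorescence imaging.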
* hit, by the source's call; ? = inconclusive; . = no result given; [ ] = dose if it differs, or a comment. Hits are enriched below; roughly 19% of the tested compounds scored in any of these assays. Unless noted, the call rests on the fitted dose curve; in most records, active means well fitted curve in the direction sought with a large enough effect; inconclusive means small, poorly fitted or top-dose-only effect, or another doubt; inactive means no such curve, though single readings can be large; an effect the other way counts as inactive or inconclusive.

SMILES | IL1B secr inh | TDP1 cell noCPT | HepG2 viability | TDP1 inh | DT40 TDP1 CPT | TGFb SMAD3 inh
Cc1cccc(CC(=O)NCCN2CCCCC2)c1 | -19 | 5% | -9% | 2% | -15% | -3%
CC1CCN(C(=O)C(NS(=O)(=O)c2cccc3nsnc23)C(C)C)CC1 (centres undefined) | 26 | -2% | 4% | 0% | -10% | 7%
COc1cccc(NC(=O)c2ccc(NCCCN3CC(C)CC(C)C3)c([N+](=O)[O-])c2)c1 (centres undefined) | -7 | ? | -12% | 2% | 0% | -19%
CCOc1ccc(CN2CCN(Cc3ccc4c(c3)c3ccccc3n4CC)CC2)cc1 | . | 15µM* | -76% | -6%[12.3 µM] | ? | 10µM*
O=[N+]([O-])c1cccc(CSc2ncnc3ccccc23)c1 | -61* | ? | -55% | 1% | -16% | -19%
NC(c1ccccc1)c1csc(Nc2ccc(C(=O)c3ccccc3)cc2)n1 (centres undefined) | ? | 18µM* | -100% | . | ? | ?
COCC(=O)N(C)[C@H]1C[C@H]2c3cc(-c4ccccc4)ccc3CCN2C(=O)[C@H]1[C@H](C)O | 11 | -24% | -6% | . | 12% | -5%
O=S(=O)(Cc1cc(NCc2ccccc2)nc(-c2ccccn2)n1)c1ccccc1 | 39 | 4.6µM* | -26% | 7% | 4.6µM* | -6%
CCOC(=O)[C@]12CCCC=C1N(Cc1cccc3ccccc13)C(=O)[C@H](CC(=O)N1CCCC1)C2 | -19 | 21µM* | . | . | ? | .
CCN(Cc1cc2ccccc2[nH]c1=O)S(=O)(=O)c1ccc(OC)cc1 | 0 | -2% | -1% | 2% | -23% | -5%
Cc1cc(C)nc(/N=C(\N)Nc2ccc(S(=O)(=O)Nc3nc(C)cc(C)n3)cc2)n1 | . | . | . | 3% | . | .
Oc1ccc(/C=N/N=C/c2ccc(O)cc2)cc1 | -21 | -2% | -8% | -3% | -12% | -1%
Nc1cccc(-c2cc3ccccc3oc2=O)c1 | -6 | 0% | -1% | 0% | 6% | 0%
CN1CCN(/N=C/c2c3ccccc3c(Cl)c3ccccc23)CC1 | -74* | ? | -36% | 10% | ? | ?
O=C(COc1ccc(F)cc1)Nc1ccc(Cl)c(-c2nc3ccccc3[nH]2)c1 | . | 21µM* | -45% | 6% | ? | .
O=C(Cn1nc(C(F)F)cc1C(F)F)NNC(=S)Nc1ccc([N+](=O)[O-])cc1 | 26 | 23% | -11% | 12% | 18% | 1%
Cc1ccc(CN(c2ccc(C(=O)Nc3ccc4c(c3)OCO4)cc2)S(C)(=O)=O)cc1 | -4 | 9% | -1% | 7% | 1% | 0%
CC(=O)Nc1cccc(-c2ccnc3c2CC(C)(C(=O)NCc2ccncc2)O3)c1 (centres undefined) | 0 | 18µM* | 1% | . | 21µM* | 1%
COc1ccc(-c2ccc(C(=O)Nc3ccccc3)c3occc23)c(C)c1 | 1 | ? | -24% | . | 21µM* | -13%
S=C(NC1CCCC1)N1CCN(C/C=C/c2ccccc2)CC1 | -66* | 21µM* | -22% | 3% | ? | -21%
O=C(CSc1nc2ccccc2n1Cc1ccc(F)c(Cl)c1)N1CCN(c2ccc(F)cc2)CC1 | . | 9.2µM* | -4% | 0% | 18µM* | -6%
CCCn1nnnc1NCc1ccc(SC)cc1 | -58* | -4% | -5% | . | -9% | -5%
COc1ccc(C(CCN2CCCCC2)c2c(O)cc(OC)cc2OC)cc1 (centres undefined) | -24 | 18µM* | -11% | 10% | 18µM* | -2%
O=C(CCCN1C(=O)/C(=C/c2ccccc2Cl)SC1=S)NNC(=O)c1ccccc1Cl | 19 | 21µM* | 1% | 5% | ? | -9%
COC(=O)c1ccc(/C=N\N2CCN(c3ccccc3)CC2)cc1 | 23 | -7% | -29% | . | 3% | 7%
SMILES | IL1B secr inh | TDP1 cell noCPT | HepG2 viability | TDP1 inh | DT40 TDP1 CPT | TGFb SMAD3 inh
Cn1c(-c2ccc3c(c2)OCO3)cc(=O)c2ccccc21 | -6 | -11% | -19% | 4% | -23% | 15%
CCc1nc2c(OCCC3CCCCC3)cccn2c1N(C)C(=O)CC(C)C | ? | 10µM* | -99% | . | 21µM* | ?
COc1cccc(/C=N/NC(=O)c2cccc([N+](=O)[O-])c2)c1OS(=O)(=O)c1ccccc1 | -20 | 16µM* | -13% | 6% | ? | 0%
CCC(C)Sc1cccc(-c2nc3ccccn3c2NCc2ccccc2)c1 (centres undefined) | ? | ? | -39% | 1% | ? | ?
COc1ccc(CNC(=O)CN2C(=O)CSc3ccc(S(=O)(=O)N(C)C)cc32)cc1 | . | -29% | -16% | 3% | -24% | ?
O=C(CN1CCCC(O)C1)N1c2ccccc2Sc2ccc(C(F)(F)F)cc21 (centres undefined) | 3 | -20% | -10% | 5% | -11% | -39%
CCC(Br)C(=O)Nc1ccc(OC)cc1 (centres undefined) | -3 | -14% | -4% | 5% | -27% | 0%
Cc1cccc2c1N(CCOc1ccccc1Cl)C(=O)C2=O | -8 | 2.6µM* | 0% | -5% | 2.6µM* | 0%
O=C(CCl)Nc1cccc(Oc2ccccc2)c1 | -106* | 2.9µM* | -92% | 5% | 3.3µM* | 8.9µM*
COc1cccc(NC(=O)c2cc3ccccc3cc2OC)c1 | -12 | ? | -11% | 0% | -3% | -19%
O=c1[nH]c(C2CCCN(S(=O)(=O)c3ccc(F)cc3)C2)nc2c1nnn2Cc1ccc(F)cc1 (centres undefined) | -2 | ? | -37% | . | -14% | ?
